Assay outcomes: PubChem, The Scripps Research Institute Molecular Screening Center
hcDAF12 agonist = activators of H. contortus DAF-12 nuclear receptor. HEK293 hcDAF-12 lit1-tk-luc reporter, luminescence; 0% DMSO, 100% Δ7-dafachronic acid. 1.4% of 370,000 active. activation, % at 6.8 µM;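 active means activation above the mean of all tested compounds plus 3 SD, cut at about 5.5% in these data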;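 further: 100% = response to 3 µM Δ7-dafachronic acid high control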
ssDAF-12 act = activators of S. stercoralis DAF-12 nuclear receptor. HEK293 ssDAF-12/GRIP1 lit1-tk-luc reporter, luminescence; % of 3 µM dafachronic acid response. activation, % at 6.8 µM. 1% of 370,000 active;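 active means activation above the mean over all tested compounds plus 3 SD, cut at about 0.9% in these data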;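 further: 0% = DMSO-only wells and 100% = 3 µM delta7-dafachronic acid wells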
SMARCA2 activ = increases SMARCA2 function in MMTV reporter cells; MG213 cells, MMTV-luciferase reporter, dexamethasone, overnight; activation, % at 9.1 µM; 1% of 370,000 active; in the data active means activation above about 7.8%;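 further: 0% = vehicle wells and 100% = reference activator wells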
DAX1 inh-1 = inhibitors of DAX1 repression of SF-1 activated StAR promoter; HEK293T StAR-luciferase reporter, SF-1/DAX-1 repression relief; 1.1% of 370,000 active; inhibition, % at 6.8 µM; AID 652010;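 active means inhibition above the mean over all tested compounds plus 3 SD, cut at about 3.6% in these data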;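 further: 0% = DAX-1 cells with DMSO and 100% = cells lacking DAX-1 with DMSO; higher inhibition means more luminescence from relief of DAX-1 repression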
hgDAF12 agonist = activates the H. glycines DAF-12 receptor ligand-binding domain. activation, % at 6.8 µM. 1.8% of 370,000 active. AID 687014. HEK293 GAL4-hgDAF12 UAS-luciferase reporter, agonist luminescence; normalized to butyrate control;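 active means activation above a cutoff set at the mean of all screened compounds plus 3 SD, cut at about 10% in these data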;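 further: 0% = DMSO wells and 100% = sodium butyrate wells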
DAX1 inh-2 = inhibitors of human orphan nuclear receptor DAX1 (NR0B1); HEK293 Gal4-DAX1 luciferase reporter, luminescence; AID 504766; inhibition, % at 6.75 µM; 0.99% of 340,000 active; P51843;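 active means inhibition above the mean over all tested compounds plus 3 SD, cut at about 4.2% in these data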;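 further: 0% = DAX1-transfected cells with DMSO and 100% = empty-vector control cells with DMSO; inhibition shows as a rise in luminescence from relieved DAX1 repression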
Target sequence (P51843 207-470 limits assumed): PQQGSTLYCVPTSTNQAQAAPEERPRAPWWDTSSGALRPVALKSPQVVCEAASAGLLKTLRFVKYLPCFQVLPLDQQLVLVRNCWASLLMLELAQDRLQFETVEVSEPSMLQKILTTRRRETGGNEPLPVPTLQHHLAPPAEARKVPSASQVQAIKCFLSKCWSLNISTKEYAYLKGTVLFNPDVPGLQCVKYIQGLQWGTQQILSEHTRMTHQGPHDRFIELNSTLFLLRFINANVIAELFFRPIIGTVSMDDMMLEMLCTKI
An asterisk follows results filed as active; / = not tested or not shown; ! = not confirmed by another sample. Rows were chosen to be rich in hits. Some 4.8% of all compounds tested hit in one or more screens of this group.

SMILES | hcDAF12 agonist | ssDAF-12 act | SMARCA2 activ | DAX1 inh-1 | hgDAF12 agonist | DAX1 inh-2
COc1cccc(NC(=O)Cn2nnc(C(=O)Nc3ccccc3)c2N)c1 | -1 | 1 | 1 | -1 | 2 | -1
COC(=O)Cn1c(O)c(N=NC(=O)CNC(=O)c2ccncc2)c2ccccc21 | 3 | -1 | -3 | 0 | -1 | 2
COc1cc(/C=C/C(=O)OCC(=O)c2c(N)n(C)c(=O)n(C)c2=O)ccc1OCC#N | 0 | -2 | -2 | -4 | 3 | -1
CN(C(=O)c1cccc(NC(=O)Cc2ccc(NC(=O)C3CCCN(C(=O)C4CCC4)C3)cc2)c1)C1CCC1 (stereo not drawn) | -2 | 1.3* | 0 | -1 | -2 | -1
CC(C)C1=NN(C(=O)c2ccccc2)C(O)(C(C)(C)C)C1 (stereo not drawn) | 0 | 0 | 3 | 1 | 12* | 2
O=C(OC12CCCN(C1)/C(=C/c1cccnc1)C2)C1CCCCC1 (stereo not drawn) | -4 | -2 | -4 | -3 | -4 | /
c1ccc(-c2csc(-c3cccnc3)n2)cc1 | 3 | -1 | 3 | 0 | 11* | 1
Cc1ccc(OCC(=O)N/N=C2/SCC(=O)N2Cc2ccco2)cc1 | -2 | -1 | -3 | 1 | 0 | 6.9*
Cc1noc(C)c1C(=O)NCC(=O)Nc1ccccc1Br | 0 | -1 | -3 | -1 | 0 | 0
C=CCc1ccc(OCCCCOc2ccc(C(=O)O)cc2)c(OC)c1 | -2 | 3.8* | 1 | 0 | 2 | /
CC(=O)/C(N=Nc1ccc(-n2ccc(C(F)(F)F)n2)cc1)=C(\C)O | -1 | -1 | 5 | 0 | 3 | -2
Cn1c(C(=O)c2ccccc2[N+](=O)[O-])nc2ccccc21 | 5.8* | 0 | -1 | -1 | 4 | 1
CNc1ccccc1-c1nc2ccccc2n(C)c1=O | 2 | -1 | 5 | -1 | 0 | 0
Cc1ccc(CNC(=O)c2ccc[nH]2)cc1 | -2 | -1 | -2 | 1 | 2 | 5.6*
CC(=O)c1ccc(Oc2ncnc3sccc23)cc1 | 2 | -1 | 5 | 3 | 11* | 3
COC(=O)c1ccc(N=NNc2ccccc2)cc1 | 4 | 0 | 5 | 4.1* | 11* | 3
CCC(=O)c1ccc(OCC(=O)Nc2nc(C)cs2)cc1 | 1 | 0 | 3 | 2 | 12* | 3
Cc1ccc(N2C(=O)C3N=NN(CC(=O)N4N=C(c5ccccc5)CC4c4ccccc4)C3C2=O)cc1 (stereo not drawn) | 3 | -1 | -2 | -1 | 0 | -1
COc1cccc(-c2nc(-c3ccc4c(c3)NC(=O)CO4)cs2)c1 | 1 | -1 | 0 | 0 | 11* | 4
CCOc1ccccc1C(=O)N[C@H](C(=O)Nc1nc2c(s1)CCCC2)C(C)C | 3 | 4.1* | 1 | 0 | 6 | 0
Cc1c(C(=O)/C=C/N(C)C)nnn1-c1ccc(Cl)cc1C#N | 0 | -1 | -2 | 0 | -5 | 0
CCN1CCN(CCCNC(=O)CCC(=O)N2CCOc3ccccc32)CC1 | 5.7* | -1 | 0 | 1 | -3 | 0
O=C(COC(=O)Cn1cnc2ccccc2c1=O)Nc1ccc(Cl)c(C(F)(F)F)c1 | -1 | 1.5* | -2 | 0 | -3 | 1
COc1cccc(NC(=O)c2ccc(OC(F)(F)F)cc2)c1 | 3 | 0 | 5 | 1 | 11* | 2
C=CC[C@@H](CC(=O)N[C@H](CO)Cc1ccccc1)C(=O)N[C@H](COC(=O)[C@H](CC=C)CC(=O)OC(C)(C)C)Cc1c[nH]c2ccccc12 | -1 | -2 | 0 | -1 | -5 | 0
SMILES | hcDAF12 agonist | ssDAF-12 act | SMARCA2 activ | DAX1 inh-1 | hgDAF12 agonist | DAX1 inh-2
Cc1ccc(-c2noc(COc3ccccc3C)n2)cc1 | -2 | -1 | 2 | 0 | 2 | 1
COc1ccc(S(=O)(=O)Nc2ccc3ccccc3c2)cc1C | -1 | -1 | 2 | -1 | -1 | 0
N#C/C(=C/c1ccc(N2CCCCC2)o1)c1cccc(F)c1 | -1 | 0 | 3 | 4.4* | -4 | 1
O=C(NC1CCCC1)C1C(c2ccc(C(F)(F)F)cc2)=Nc2ccccc2N1C(=O)c1ccco1 (stereo not drawn) | 5.6* | 0 | 3 | 1 | 6 | /
COc1ccccc1OC(C)C(=O)Nc1ccccc1C(=O)NCc1cccnc1 (stereo not drawn) | -2 | -1 | 2 | 0 | 0 | 0
NC(=O)C1CCN(C(=O)c2ccc3nc(N4CCCCC4)sc3c2)CC1 | 1 | 0 | 2 | 1 | 7 | 5.2*
COc1ccc(C(=O)c2[nH]c(N)c(C(=O)NCCc3c[nH]c4ccccc34)c2-c2ccc(Cl)cc2)cc1 | 3 | 1.9* | -2 | 2 | 0 | /
COc1ccc(-c2[nH]ncc2CN2CCC(OCc3cccnc3)CC2)c(F)c1 | -1 | -2 | -1 | 0 | 4 | 1
COc1cccc(/C=C2\CC3(OC(=O)c4ccco4)CCCN2C3)c1 (stereo not drawn) | -2 | -1 | -2 | -1 | -2 | /
CC(C)[C@H](NC(N)=O)C(=O)NNC(=O)COc1cccc(C(F)(F)F)c1 | -1 | -2 | -3 | 1 | 0 | 6.5*
O=C(CN1CCN(S(=O)(=O)c2ccc(F)c(Cl)c2)CC1)N1CCOCC1 | -1 | 0 | 1 | -1 | -2 | 0
CC(=O)c1ccc(-c2cnc3c(NC=O)cc(-c4ccc(C(=O)N5CCOCC5)cc4)cn23)cc1 | -3 | -2 | -1 | -2 | 0 | /
COc1ccc(Cl)cc1N1C(=O)CC(Sc2ccccc2N)C1=O (stereo not drawn) | -1 | 1.6* | -5 | 0 | 3 | 1
O=[N+]([O-])c1ccc(Cl)c(NC2=NCCCCC2)c1 | 0 | -1 | 3 | 0 | -1 | 1
CC(C)(C)NC(=O)NC(=O)COC(=O)CNS(=O)(=O)c1ccc(Br)cc1Cl | 0 | 0 | 1 | 0 | 5 | 5.8*
COCc1cc(C)nc(SCc2ccc([N+](=O)[O-])cc2)c1C#N | -2 | -1 | 3 | 0 | -3 | 4.6*
CS(=O)(=O)c1ccc(Cl)c(NC(=O)CN2CCCC2c2ccc3c(c2)OCCCO3)c1 (stereo not drawn) | -1 | -1 | -3 | -3 | 11* | 0
CC(C)(C)n1nc2c(c1NC(=O)c1cc3ccccc3o1)CS(=O)(=O)C2 | 2 | -2 | 1 | -1 | 3 | 0
Cc1ccc(C(=O)NCCc2c[nH]c3ccccc23)s1 | 1 | 1.3* | 6 | 1 | 10 | 1
NC1=NN=C(c2ccc3c(c2)OCCO3)CS1 | 3 | -1 | 1 | 4.5* | 13* | -1
O=C(O)C1=C[C@@H](c2ccc3c(c2)OCO3)C[C@@H](OCc2ccc(CO)cc2)O1 | 0 | -1 | 2 | 0 | 0 | 2
CCCOc1ccc(C2c3c(oc4cc(C)c(C)cc4c3=O)C(=O)N2CCCN(C)C)cc1 (stereo not drawn) | 0 | -1 | -1 | 1 | 4 | 6.7*
CC(OC(=O)C1=COCCO1)C(=O)NC1CCCC(C)C1C (stereo not drawn) | 0 | 0 | -7 | 1 | 4 | 0
Cc1cccc(OCC(=O)NCC(=O)N=Nc2c(O)[nH]c3ccc([N+](=O)[O-])cc23)c1 | 3 | 0 | 0 | 0 | 3 | 6.1*
